A short description of the test: qHTS for identification of novel therapeutic agents for treatment of microphthalmiaassociated transcription factor (MiT) renal cell carcinoma (RCC) (AID 1963991). To be noted: CellTiter-Glo, 48 h; for Potency: active = Z-AUC below -0.8 in all three lines; for z-score: stronger effect = lower value. From the text: PI: Marston Linehan Ph.D.
Urologic Oncology Branch, Center for Cancer Research (CCR)
National Cancer Institute (NCI), National Institute of Health (NIH), Bethesda, Maryland
MiT-Renal Cell Carcinoma (RCC) is characterized by genomic translocations involving microphthalmia-associated transcription factor (MiT) family members TFE3, TFEB, or MITF. MiT-RCC represents a specific subtype of sporadic RCC that is predominantly seen in young patients and can present with heterogeneous histological features making diagnosis challenging. Moreover, the disease biology of this aggressive cancer is poorly understood and there is no accepted standard of care therapy for patients with advanced disease. Tumor-derived cell lines have been established from human TFE3-RCC providing useful models for preclinical studies. TFE3-RCC tumor derived cell lines and their tissues of origin were characterized by IHC and gene expression analyses. An unbiased high-throughput drug screen was performed to identify novel therapeutic agents for treatment of MiT-RCC. Potential therapeutic candidates were validated in in vitro and in vivo preclinical studies. Mechanistic assays were conducted to confirm the on-target effects of drugs. The results of a high-throughput small molecule drug screen utilizing three TFE3-RCC tumor-derived cell lines identified five classes of agents with potential pharmacological efficacy, including inhibitors of phosphoinositide-3-kinase (PI3K) and mechanistic target of rapamycin (mTOR), and several additional agents, including the transcription inhibitor Mithramycin A. Upregulation of the cell surface marker GPNMB, a specific MiT transcriptional target, was confirmed in TFE3-RCC and evaluated as a therapeutic target using the GPNMB-targeted antibody-drug conjugate CDX-011. […] The results of the high-throughput drug screen and validation studies in TFE3-RCC tumor-derived cell lines have provided in vitro and in vivo preclinical data supporting the efficacy of the PI3K/mTOR inhibitor.
SEQUENCE No. (e.g., 1, 2, 3, etc.); […] (e.g., Cells, Incubation, Reagent, etc.); VALUE; DESCRIPTION.
1; Cells; 3 uL; white, solid-bottom Grenier assay plate.
2; Compounds; 23 nL; Kalypsis pin-tool (Wako USA).
3; Incubation; 48 hr; 37 C, 5% CO2, 95% humidity.
4; Reagent; 3 uL; CellTiter-Glo reagent (Promega).
5; Incubation; 15 min; room temperature.
6; Detection; Luminescence; ViewLux plate reader (PerkinElmer).
NOTES (numbers refer to Sequence numbers above)
1. Quantitative high-throughput screening (qHTS) of 1912 pharmacologically defined small molecule compounds was conducted on three TFE3-fusion cell lines bearing three different fusion partners (UOK109, UOK124, UOK145). Briefly, 500 cells in complete growth media were plated into white, solid-bottom, 1536-well tissue culture treated plates (Grenier Cat. 789173-F) using a Multidrop Combi cassette dispenser.
2. Twenty-three nanoliter of 1912 pharmacologically defined small molecule compounds of the NCATS Mechanism Interrogation PlatE (MIPE) version 4.0 were added to each assay plate using a Pintool Dispenser (Wako) equipped with 1536 pin head.
3. Plates were covered with stainless steel gasketed lids and incubated for 48 hours at standard cell culture conditions.
4. Viability was assessed by adding 3uL of CellTiter-Glo detection reagent (Promega).
5. Plates were covered with gasket lids and incubated for 15 minutes at room temperature.
6. Luminescence was measured on a ViewLux plate reader (PerkinElmer). Post-screen data processing used DMSO controls as 100% viability and empty wells as 0% viability and dose response curve fitting was done for all 11 concentrations for each compound.

[1] abbreviates: TFE3-RCC UOK109 viability, measured here: UOK109 Z-AUC.
The mark [2] stands for this setting: TFE3-RCC viability, measured here: UOK124 Z-AUC.
Setting [3] is: TFE3-RCC viability, measured here: UOK145 Z-AUC.

Records with an inconclusive call do not appear. Calls of active or inactive are those of the source.
Potency means the concentration at half of the fitted maximal effect.

In the case of `CC1(C)CC(=O)c2c(C(F)(F)F)nn(-c3ccc(C(N)=O)c(NC4CCC(O)CC4)c3)c2C1` (stereo unspecified), the Potency (TFE3-RCC UOK109 viability) was 372 nM (active). The z-score was -1.31 under setting [1], -0.879 under setting [2] and -1.53 under setting [3].
For `CCC(=O)N1CCN(c2ccc(-n3c(=O)ccc4cnc5ccc(-c6cnc7ccccc7c6)cc5c43)cc2C(F)(F)F)CC1`, in that order: 20.9 nM (active), -1.38, -1.23 and -1.82.
Consider `CO[C@H]1O[C@@H]2O[C@@]3(C)CC[C@@H]4[C@@H](C)CC[C@@H]([C@H]1C)[C@@]24OO3`, for which the z-score by setting is: under setting [1], 1.01; under setting [2], 0.926; under setting [3], 0.763.
The like results for `Cc1ccc(S(=O)(=O)OCC(=O)Nc2ccc(C(=O)O)c(O)c2)cc1` were, in that order, -0.0907, 0.585 and -0.321.
On to `CC[C@H]1OC(=O)[C@H](C)[C@@H](O[C@H]2C[C@@](C)(OC)[C@@H](O)[C@H](C)O2)[C@H](C)[C@@H](O[C@@H]2O[C@H](C)C[C@H](N(C)C)[C@H]2O)[C@](C)(O)C[C@H](C)C(=NOCOCCOC)[C@H](C)[C@@H](O)[C@]1(C)O`, for which the z-score reads like this: under setting [1], 1.24; under setting [2], -0.315; under setting [3], 0.696.
Consider `CC(=O)OCC(=O)[C@@]1(O)CC[C@H]2[C@@H]3CCC4=CC(=O)C=C[C@]4(C)[C@@H]3[C@@H](O)C[C@@]21C`, for which the z-score was 0.953 under setting [1], 0.317 under setting [2] and -2.56 under setting [3].
Take `COc1cccc(OC)c1-c1cc(C(=O)NC2(C(=O)O)C3CC4CC(C3)CC2C4)nn1-c1ccnc2cc(Cl)ccc12` (stereo unspecified): the z-score under setting [1] was 1.18, the z-score under setting [2] turned out to be 0.441 and the z-score under setting [3] was 0.707.
The like results for `O=C(O)C1=CO[C@@H](O[C@@H]2O[C@H](CO)[C@H](O)[C@H](O)[C@H]2O)[C@@H]2C(CO)=CC[C@H]12` were, in that order, 0.598, 0.803 and 0.387.
Regarding `CC(C)c1onc(-c2c(Cl)cccc2Cl)c1COc1ccc(C=Cc2cccc(C(=O)O)c2)c(Cl)c1`, the z-score turned out to be 0.965 under setting [1], 0.847 under setting [2] and 0.507 under setting [3].
As for `CCN1C[C@H](C)n2c(c(O)c3c(=O)n(Cc4ccc(F)c(Cl)c4)nc(C(=O)NC)c32)C1=O`, the z-score is, setting by setting: under setting [1], 0.808; under setting [2], 0.545; under setting [3], 2.87.
The like results for `N=C1SC(=Cc2ccc(-c3ccc4c(c3)C(=O)NC4=O)o2)C(=O)N1c1ccc(Br)cc1` were, in that order, 0.374, 0.836 and 0.868.
Turning to `CC(C)=CCCC(C)=CCCC(C)=CCCC(C)=CCCC(C)=CCCC(C)=CCCC(C)=CCCC(C)=CCCC(C)=CCO`, the z-score was 0.865 under setting [1], 0.571 under setting [2] and 1.27 under setting [3].
The like results for `O=C(O)C1=CC(O)C(O)[C@H](O)C1` (stereo partly specified) were, in that order, 1.04, 0.866 and 0.319.

The values above are taken from PubChem BioAssay (NCATS).
